Test results reported in PubChem BioAssay.
Values without a mark were called inactive. Active and inactive are the calls of the source. No stated cut-off is given here; in the data, active means response above about 15%; inactive means the rest.

Assay: cytosolic pH regulators acting via V-ATPase – S. cerevisiae, pHLuorin, HTS validation (AID 504600);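 further: plate controls were DMSO for no effect and reference compound for full effect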
Conditions: V-ATPase proton transport, at 10 µM, active compounds read high
`Cc1oc2cc(O)cc(O)c2c(=O)c1-c1ccc2c(c1)OCCCO2` showed a response of 0.59%. Compound `O=C(c1ccco1)N1CCCN(Cc2nc(-c3ccc4c(c3)OCO4)no2)CC1` has a response of -0.63%. `COc1ccc2nc(S(=O)Cc3ncc(C)c(OC)c3C)[nH]c2c1` (stereo not given) showed a response of 0.81%. In the case of `CSCCC(NC(C)=O)C(=O)Oc1ccc2c3c(c(=O)oc2c1)CCCC3` (stereo not given), the response is reported as -2.62%. `CCOC(=O)C1NN=C(C(=O)c2ccccc2)C1c1ccc(Cl)cc1` (stereo not given) gave a response of -0.54%. Work on `CSCCC(NC(=O)OC(C)(C)C)C(=O)Oc1ccc2c(=O)c(-c3ccc4c(c3)OCCO4)coc2c1` (stereo not given) yielded a response of -3.69%. `COc1cc2c(cc1OC)/C(=C/c1ccc(Cl)cc1)C(=O)OC2` gave a response of -2.13%. Compound `COc1ccc(-c2coc3c(CN4CCOCC4)c(O)ccc3c2=O)cc1` has a response of -2.03%. For `OCCC1CN(Cc2ccccc2-c2ccco2)CCN1C1CCCC1` (stereo not given), the response was 4.26%. For `O=C(O)C1CCN(C(=O)COc2ccc3c4c(c(=O)oc3c2)CCC4)CC1`, the response was 1.29%. Work on `Cc1ccc(C(=O)NCCNC(=O)c2ccccc2)cc1` yielded a response of -1.2%. With `CC(=O)OCC(=O)[C@@]1(O)CC[C@H]2[C@@H]3CCC4=CC(=O)C=C[C@]4(C)[C@H]3[C@@H](O)C[C@@]21C` the response was -0.94%. Work on `CCCc1cc(C(N)=S)ccn1` yielded a response of -1.93%. With `Cc1ccc(Cl)c(Nc2ccccc2C(=O)O)c1Cl` the response was 11.1%. Work on `COc1ccccc1/C=C/C(=O)OCCN1CCOCC1` yielded a response of -0.97%. For `Fc1ccc(-c2cc(-c3ccccc3)nc(-n3cccn3)n2)cc1`, the response was 0.43%. Compound `O=c1c(-c2ccccc2)c(O)c2cccc3c2n1CCC3` has a response of 0.3%. Compound `COc1cc(CC(=O)NCCc2ccc(S(N)(=O)=O)cc2)cc(OC)c1OC` has a response of 0.1%. In the case of `CN(C)CCC(c1ccc(Cl)cc1)c1ccccn1` (stereo not given), the response is reported as 18.1% (active). `Cc1ccc2nc(N=C(N)N)nc(C)c2c1` showed a response of 5.97%. `CCn1c(N2CCN(CC(=O)c3c(C)n(C)c4ccc(OC)cc34)CC2)nc2c1c(=O)[nH]c(=O)n2C` showed a response of -2.91%. `CC1(c2ccccc2)CC(C)(C)N2C(=O)C(=O)c3cccc1c32` (stereo not given) gave a response of 3.44%. `O=C(COc1cc(O)c2c(=O)c3ccccc3oc2c1)OCc1ccccc1` gave a response of 4.03%. In the case of `C[N+](C)(C)CCOP(=O)([O-])OC[C@H](O)CO`, the response is reported as 0.86%. With `O=C(/C=C/Sc1ccccc1)c1ccccc1` the response was -5.17%. `O=C1Cc2ccccc2C(c2ccccc2)N1` (stereo not given) showed a response of -7.51%. Work on `Cc1ccc(NC(=O)CSc2nc(O)c(Cc3ccccc3)c(=O)n2-c2ccccc2)cc1` yielded a response of -1.44%. `COCCn1c(SCCOc2ccccc2)nc2ccccc2c1=O` showed a response of 0.42%. With `CC(=O)Oc1ccc2c(=O)c(Oc3ccccc3[N+](=O)[O-])coc2c1` the response was 0.8%. With `CCc1c(C(C)=O)oc2ccc3c(C)cc(=O)oc3c12` the response was 0.32%. Work on `COc1ccc(-c2[nH]ncc2CN(C)C(C)c2ccon2)c(OC)c1` (stereo not given) yielded a response of -3.5%. For `Cc1c(O)c(=O)ccn1C`, the response was 3.11%. Work on `COc1ccc2cc(C(=O)Nc3ccc(S(N)(=O)=O)cc3)sc(=O)c2c1OC` yielded a response of 0.97%. Work on `Cc1cnc(NC(=O)C2=C(O)c3ccccc3S(=O)(=O)N2C)s1` yielded a response of 1.87%. In the case of `O=C(O)c1ccc(N2C(=O)/C(=C\c3ccccc3)N=C2c2ccccc2)cc1`, the response is reported as -0.35%. Work on `O=C(CCC(=O)NCCO)NCCO` yielded a response of -3.85%. `CC(=O)O[C@H]1C[C@@]2(C)[C@@H](C[C@@H](O)[C@H]3[C@@]4(C)CC[C@@H](O)[C@@H](C)C4CC[C@@]32C)/C1=C(\CCC=C(C)C)C(=O)O` (stereo not given in full) gave a response of -3.26%. Compound `O=C(c1cc2cc(Br)ccc2o1)N1CCCC1` has a response of 0.97%. `CCOc1ccc2nc(NC(=O)NC3CCCCC3)sc2c1` gave a response of -7.78%. For `O=C(/C=C/c1c[nH]c2ccccc12)c1cccc2ccccc12`, the response was -1.5%.
